Compounds without any hit were thinned out: in the full panel of roughly 83,000, 20% have a hit.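 Values shown are percent growth following 48 h exposure of cells in 96-well plates to a single concentration of compound; below 10 was considered active.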 Unmarked numbers belong to inactive results. Activity calls are given as the source filed them.
These compounds were tested on NCI-H460 lung (assay: NCI-60 one-dose screen, 48 h (100 = growth as untreated, 0 = no growth, -100 = all killed)). Conditions: 10 µM.

Compound | growth
Cc1ccc(C)c(COc2cc(NC(=O)c3ccc4c(c3)OCO4)ccc2N(C)S(C)(=O)=O)c1 | -9.36% (active)
CCOC(=O)c1cc(C(=O)c2ccc(Cl)cc2)n2ccc(-c3cc[n+](CC(=O)c4ccc(OC)cc4)cc3)cc12 | 3.93% (active)
Clc1ccc(C2=NN=C3C(Cc4ccccc4)=Nc4ccccc4N3C2)cc1 | 86.8%
O=C1c2ccccc2C(=O)c2c1ccc(C(Br)Br)c2[N+](=O)[O-] | 75.2%
COc1ccc(-c2nc(-c3nc4ccc(C)cc4[nH]3)cc3c2[nH]c2ccccc23)cc1 | 32.8%
C(=N\Nc1ncnc2sc3c(c12)CCNC3)/c1cccc2ccccc12 | 62.8%
CC(=O)N[C@H](C(=O)N[C@@H](CCCNC(=N)N)C(=O)N[C@@H](CCCCN)C(=O)N[C@@H](CCCNC(=N)N)C(=O)NC(C(=O)N[C@@H](CC(C)C)C(=O)N[C@@H](CCCNC(=N)N)C(=O)N[C@@]1(C)CCC/C=C\CCC[C@@](C)(C(=O)N[C@@H](CCCNC(=N)N)C(=O)N[C@@H](CCC(=O)O)C(=O)N[C@@H](CC(C)C)C(=O)N[C@H](C(=O)N[C@@H](CCC(=O)O)C(N)=O)C(C)C)NC(=O)[C@H](CCC(N)=O)NC(=O)[C@H](CC(C)C)NC(=O)[C@H](CC(C)C)NC1=O)[C@@H](C)O)C(C)C (stereo not given in full) | -63.6% (active)
Cc1noc(C)c1CSc1ccccc1C(=O)N1CCN(c2cccc(C(F)(F)F)c2)CC1 | 84.2%
C=CCn1c(SCC(=O)Nc2ccc(C(=O)/C=C/c3ccc(OC)cc3)cc2)nnc1-c1ccc(OC)c(OC)c1 | 91.7%
CNC(=O)c1cc(Oc2ccc3c(c2)sc2nc(-c4ccc(N)cc4)cn23)ccn1 | 10.1%
C/C(=N\O)c1ccc(NC(=O)CSc2nnc(-c3ccccc3)n2-c2ccccc2)cc1 | 66.7%
CCN(CC)CCCC(C)Nc1c2ccc(Cl)cc2nc2ccc(OC)cc12 (stereo not given) | 2.49% (active)
CC[C@@H](C(=O)[C@@H](C)[C@@H](O)[C@H](C)[C@@H]1O[C@@H]([C@@H](CC)C(=O)N(CC)CC)CC[C@@H]1C)C1O[C@]2(C=CC(=O)[C@]3(CC[C@@](C)([C@H]4CC[C@](O)(CC)[C@H](C)O4)O3)O2)[C@H](C)C[C@@H]1C (stereo not given in full) | 18.5%
O=S(=O)(Oc1ccc(-c2ccc3sccc3c2)cc1)c1ccccc1 | 103%
COc1ccc(-c2cc(-c3ccc(Cl)cc3)nc(SCCCCCCC(=O)NO)n2)cc1OC | 19.7%
CN1C(=O)C2(Nc3cc(Cl)ccc3S2)c2cc(Cl)ccc21 (stereo not given) | 95.2%
Nc1ccc(/C=N/Nc2ccnc3c(O)cccc23)c2cccnc12 | 25.9%
CN(C)CCOc1ccccc1NC1=C(Cl)C(=O)C(Nc2ccccc2OCCN(C)C)=C(Cl)C1=O | 99.2%
CCn1c(SCCc2ccccc2)nnc1-c1nn(-c2ccc(Cl)cc2Cl)c(-c2ccc(Cl)cc2)c1C | 73.7%
C=CCNCCN1C(=O)c2ccc3c4c(ccc(c24)C1=O)C(=O)N(CCNCC=C)C3=O | -39.3% (active)

Compound | growth
COc1cc(C)ccc1Oc1nc(Nc2ccc(N3CCOCC3)cc2)ncc1NC(=O)Nc1cc(C(F)(F)F)cc(C(F)(F)F)c1 | 24.7%
COc1cccc(CNc2cccc3cn[nH]c23)c1O | 111%
NS(=O)(=O)Oc1ccc(NC(=O)C2CCCCCC2)cc1 | 106%
COc1ccc(-c2n[nH]nc2-c2cc(OC)c3c(c2OC)OCO3)cc1 | 11.4%
CCCN(CCC)C(=O)[C@H](CC)[C@@H]1CC[C@@H](C)[C@@H]([C@H](C)[C@@H](O)[C@@H](C)C(=O)[C@H](CC)C2O[C@]3(C=C[C@@H](O)[C@]4(CC[C@@](C)([C@H]5CC[C@](O)(CC)[C@H](C)O5)O4)O3)[C@H](C)C[C@@H]2C)O1 (stereo not given in full) | 1.15% (active)
COc1cc(-c2nc3ccccc3o2)cc(CN2CCCCC2)c1O | 31.7%
CC(=O)N[C@H](C(=O)N[C@@H](CCCNC(=N)N)C(=O)N[C@@H](CCCCN)C(=O)N[C@@H](CCCNC(=N)N)C(=O)N[C@]1(C)CCC/C=C\CCC[C@@](C)(C(=O)N[C@@H](CC(C)C)C(=O)N[C@@H](CC(C)C)C(=O)N[C@@H](CCC(N)=O)C(=O)N[C@@H](CCC(=O)O)C(=O)N[C@@H](CCCNC(=N)N)C(=O)N[C@@H](CCC(=O)O)C(=O)N[C@@H](CC(C)C)C(=O)N[C@H](C(=O)N[C@@H](CCC(=O)O)C(N)=O)C(C)C)NC(=O)[C@H](CCCNC(=N)N)NC(=O)[C@H](CC(C)C)NC1=O)C(C)C | 105%
S=C(NCc1ccccc1)NCc1ccccc1 | 103%
CC(C)c1ccc(C(C)C(=O)N(CC2=C(C(C)c3ccccn3)c3ccccc3C2)C(C)C)cc1 (stereo not given) | 23.1%
COc1cc(/C=C2\CCCC3=C2NC(N)=NC3c2cc(OC)c(OC)c(OC)c2)cc(OC)c1OC (stereo not given) | -42.6% (active)
COc1ccc(-c2cc(-c3ccc(Cl)cc3)nc(SCCCC(=O)NO)n2)cc1 | 0.515% (active)
CC(C)CCN(CCC(C)C)CC(=O)Nc1ccc(S(=O)(=O)c2ccc(NC(=O)CN(CCC(C)C)CCC(C)C)cc2)cc1 | 48.2%
CN(C)CCCOc1ccccc1NC1=C(Cl)C(=O)C(Nc2ccccc2OCCCN(C)C)=C(Cl)C1=O | -20.6% (active)
CC(C)(C)c1nn(-c2ccccc2)c2c1CC1(CN2Cc2ccc(Cl)cc2)C(=O)c2ccccc2C1=O | 90.7%
N#CCc1csc(Cc2ccccc2)n1 | 102%
COc1ccc(/C=C/c2nnc(/C=C/c3ccc(OC)c(OC)c3)o2)cc1OC | 15.6%
NS(=O)(=O)c1ccc(Br)cc1 | 108%
CCOC(=O)CC(S(=O)(=O)c1ccccc1)S(=O)(=O)c1ccccc1 | 103%
Nc1nc(N)c(N)c(Nc2ccc(CCO)cc2)n1 | 108%
CCN(CC)CCOc1ccc2c(c1O)C(=O)c1ccccc1C2=O | 84.5%
